# Results as given in PubChem BioAssay (NCATS).
# Inconclusive results are not listed. Entries that show only a call come without a potency. The source made the active and inactive calls. Calls come from the whole dose curve; as a rule, active = well fitted cell-killing curve with a large enough effect; inconclusive = small, poorly fitted or top-dose-only effect, or effect the other way; inactive = flat fitted curve, though single readings scatter. Where a SMILES comes first, the peptide text is derived from it.
# Test system: PA-1
# Assay: Primary qHTS to identify gynecologic anti-cancer compounds using libraries of approved drugs and bioactive compounds (AID 1345084); note: nearly all actives have a fitted effect of over 55% in size
# Conditions: Gynecologic cancer cell panel viability, ATPlite luminescence, 48 h; series mostly up to 57.5 µM
# How it was run: (§1)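 ATP-based viability (ATPlite), 1,000 cells/well, 16 h pre-incubation, 48 h compound at 37 C, 5% CO2, 15 min RT before read.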
# Potency is the fitted concentration of half-maximal effect.
Compound,Potency,"activity change, negative = cytotoxicity"
CC(C)(O)C(O)C(=O)OCc1ccc(O[C@@H]2O[C@H](CO)[C@@H](O)[C@H](O)[C@H]2O)cc1 (stereo partly drawn),inactive,–
C=C1C[C@H](O)[C@@H](O)[C@@]2(C)C1[C@@H](O)[C@H]1OC(=O)C3[C@@H](C)[C@@H](O)[C@H](O)C2[C@]31C (stereo partly drawn),inactive,–
OCC1=C[C@@H](O)[C@@H]2C=CO[C@@H](O[C@@H]3O[C@H](CO)[C@@H](O)[C@H](O)[C@H]3O)[C@H]12,inactive,–
Cc1cc(C)c2nc(-c3ccccn3)cc(C(=O)Nc3ccc(S(=O)(=O)Nc4onc(C)c4C)cc3)c2c1,inactive,–
COc1cc(/C=C/C(=O)OC[C@H]2O[C@@H](OC3OC=C(C(=O)O)C4C(O)CC(C)(O)C34)[C@H](O)[C@@H](O)[C@@H]2O)cc(OC)c1O (stereo partly drawn),inactive,–
CC1(C)CC[C@]2(C(=O)O)[C@H](O)C[C@]3(C)C(=CCC4[C@@]5(C)CC[C@H](O[C@@H]6OC[C@@H](O)[C@H](O)[C@H]6O)[C@@](C)(C(=O)O)C5CC[C@]43C)[C@@H]2C1 (stereo partly drawn),inactive,–
COC(=O)CCC1(C)C(C(C)(C)O)C(O)CC2(C)Oc3c(C)c4c(c(OC)c3CC21)C(=O)OC4 (stereo not drawn),inactive,–
C=CC(C)(C)C12Nc3c(ccc4c3OC(C)(C)C=C4)C1(O)CC1C(=O)N3CCCC3C(=O)N12 (stereo not drawn),inactive,–
CCc1cccc2c3c([nH]c12)[C@@](CC)(CC(=O)O)OCC3,inactive,–
CN(C)CC(c1ccc(O)cc1)C1(O)CCCCC1 (stereo not drawn),inactive,–
OC[C@@]1(O)CO[C@@H](OC[C@H]2O[C@@H](Oc3ccccc3)[C@H](O)[C@@H](O)[C@@H]2O)[C@@H]1O,inactive,–
O=C(OC[C@H]1O[C@@H](Oc2ccccc2CO)[C@H](O)[C@@H](O)[C@@H]1O)c1ccccc1,inactive,–
C[C@@H]1O[C@@H](O[C@@H]2\C=C/C=C\C=C/C=C\C[C@H](C)OC(=O)/C=C\[C@H]3O[C@@H]3C[C@H](O)C[C@]3(O)C[C@@H](O)[C@@H](C(=O)O)[C@H](C2)O3)[C@H](O)[C@H](N)[C@@H]1O,inactive,–
C=C1[C@H](OC(C)=O)[C@H]2[C@@H](OC(=O)c3ccccc3)[C@@H](C)C[C@]2(O)[C@@H](OC(C)=O)[C@H](C)/C=C/C(C)(C)C(=O)[C@H](OC(C)=O)[C@H]1OC(C)=O,inactive,–
COc1ccc(/C=C/C(=O)O[C@@H]2[C@@H](O[C@@H]3O[C@H](CO)[C@@H](O)[C@H](O)[C@H]3O)[C@@H](O)[C@H](O[C@H]3C4C=CO[C@@H](O[C@@H]5O[C@H](CO)[C@@H](O)[C@H](O)[C@H]5O)C4[C@@]4(CO)O[C@@H]34)O[C@H]2C)cc1 (stereo partly drawn),–,-1.37% [at 11.6 µM] (inactive)
C[C@@H]1C(=O)O[C@H]2[C@H]1CC[C@@]1(C)C(=O)C=C[C@@](C)(O)[C@H]21,inactive,–
COC(=O)c1ccccc1O[C@@H]1O[C@H](CO[C@@H]2OC[C@@H](O)[C@H](O)[C@H]2O)[C@@H](O)[C@H](O)[C@H]1O,inactive,–
N[C@@H](CC(=O)Nc1ccc(Oc2cc(F)c(F)cc2Br)cc1)C(=O)O,inactive,–
C[C@@]12CC3(S(=O)(=O)O)OC(O1)[C@]1(COC(=O)c4ccccc4)[C@H]3C[C@]21O[C@@H]1O[C@H](CO)[C@@H](O)[C@H](O)[C@H]1O,inactive,–
CC(=O)O[C@@H]1[C@H](OC(C)=O)C[C@@]2(C)C(CC[C@@H](C)[C@]23Cc2c(O)cc4c(c2O3)CN([C@@H](CCC(=O)O)C(=O)O)C4=O)C1(C)C (stereo partly drawn),inactive,–
C[C@@H]1O[C@@H](O[C@H]2[C@@H]3C=CO[C@@H](O[C@@H]4O[C@H](CO)[C@@H](O)[C@H](O)[C@H]4O)[C@@H]3[C@@]3(CO)O[C@@H]23)[C@H](O)[C@H](OC(=O)/C=C/c2ccc(O)c(O)c2)[C@H]1O,inactive,–
CCc1cc(CC[C@]2(C3CCCC3)CC(O)=C(Cc3nc4nc(C)cc(C)n4n3)C(=O)O2)cc(CC)n1,inactive,–
CN(C)C(=O)C(O)C(Cc1ccccc1)NC(=O)c1cc2cc(Cl)ccc2[nH]1 (stereo not drawn),inactive,–
COC(=O)c1[nH]c(=O)c2ccccc2c1-c1ccc[nH]1,inactive,–
CCC(C)/C=C(C)/C=C/C1=CC2=CC(=O)C(C)(O)C(OC(C)=O)C2CO1 (stereo not drawn),inactive,–

# Test system: SKOV3
# Assay: as above
# Conditions: Gynecologic cancer cell panel viability, ATPlite luminescence, 48 h; series mostly up to 57.5 µM
# How it was run: as §1
Compound,Potency,"activity change, negative = cytotoxicity"
O=C(O)CC/C=C\C[C@H]1CO[C@@H](c2ccccc2Cl)O[C@H]1c1ccccc1O,inactive,–
CCC/C=C1\OC(=O)C2=C1CCC(O)C2O (stereo not drawn),inactive,–
C=C(CCO)C(=O)OCC1OCC(OC(=O)C(=C)CCO[C@@H]2O[C@H](CO)[C@@H](O)[C@H](O)[C@H]2O)C(O)C1O (stereo partly drawn),inactive,–
COc1ccc(/C=C/C(N)=O)cc1OC,inactive,–
Cc1nnc(-c2sc(NC(=O)[C@H](C(C)C)n3c(=O)[nH]c4ccccc4c3=O)nc2C)o1,inactive,–
CNC(C)C(=O)NC(C(=O)N1CCCC1C(=O)Nc1cccc2ncccc12)C(C)C (stereo not drawn),7.94 µM (active),–
C=CC1(C)CC=C2C(CCC3C(C)(C(=O)O)CCCC23C)C1 (stereo not drawn),inactive,–
O=C(OCc1ccccc1O[C@@H]1O[C@H](CO)[C@@H](O)[C@H](O)[C@H]1O)C1(O)C=CCCC1O (stereo partly drawn),inactive,–
CC/C=C/C(O)C(O)C1=C(C)C(=O)C2(O1)C(=O)NC(OC)(C(=O)c1ccccc1)C2O (stereo not drawn),inactive,–
N[C@@H](CCNCc1ccc(Cl)cc1)C(=O)N1CCCCC1,inactive,–
OC[C@@]1(O)CO[C@H](OC[C@H]2O[C@@H](OC(CCCCc3ccc(O)cc3)CCc3ccc(O)cc3)[C@H](O)[C@@H](O)[C@@H]2O)[C@@H]1O (stereo partly drawn),inactive,–
CSCC[C@H](NC(=O)[C@H](CO)NC(=O)[C@H](CCC(=O)O)NC(C)=O)C(=O)N[C@H](C=O)CC(=O)O (Ac-ESMD-aldehyde),–,3.55% [at 11.6 µM] (inactive)
CC(C)(O)C(O)C(=O)OCc1ccc(O[C@@H]2O[C@H](CO)[C@@H](O)[C@H](O)[C@H]2O)cc1 (stereo partly drawn),inactive,–
C=C1C[C@H](O)[C@@H](O)[C@@]2(C)C1[C@@H](O)[C@H]1OC(=O)C3[C@@H](C)[C@@H](O)[C@H](O)C2[C@]31C (stereo partly drawn),inactive,–
OCC1=C[C@@H](O)[C@@H]2C=CO[C@@H](O[C@@H]3O[C@H](CO)[C@@H](O)[C@H](O)[C@H]3O)[C@H]12,inactive,–
Cc1cc(C)c2nc(-c3ccccn3)cc(C(=O)Nc3ccc(S(=O)(=O)Nc4onc(C)c4C)cc3)c2c1,inactive,–
COc1cc(/C=C/C(=O)OC[C@H]2O[C@@H](OC3OC=C(C(=O)O)C4C(O)CC(C)(O)C34)[C@H](O)[C@@H](O)[C@@H]2O)cc(OC)c1O (stereo partly drawn),inactive,–

Compound,Potency,"activity change, negative = cytotoxicity"
CC1(C)CC[C@]2(C(=O)O)[C@H](O)C[C@]3(C)C(=CCC4[C@@]5(C)CC[C@H](O[C@@H]6OC[C@@H](O)[C@H](O)[C@H]6O)[C@@](C)(C(=O)O)C5CC[C@]43C)[C@@H]2C1 (stereo partly drawn),inactive,–
COC(=O)CCC1(C)C(C(C)(C)O)C(O)CC2(C)Oc3c(C)c4c(c(OC)c3CC21)C(=O)OC4 (stereo not drawn),inactive,–
C=CC(C)(C)C12Nc3c(ccc4c3OC(C)(C)C=C4)C1(O)CC1C(=O)N3CCCC3C(=O)N12 (stereo not drawn),inactive,–
CCc1cccc2c3c([nH]c12)[C@@](CC)(CC(=O)O)OCC3,inactive,–
CN(C)CC(c1ccc(O)cc1)C1(O)CCCCC1 (stereo not drawn),inactive,–
OC[C@@]1(O)CO[C@@H](OC[C@H]2O[C@@H](Oc3ccccc3)[C@H](O)[C@@H](O)[C@@H]2O)[C@@H]1O,inactive,–
O=C(OC[C@H]1O[C@@H](Oc2ccccc2CO)[C@H](O)[C@@H](O)[C@@H]1O)c1ccccc1,inactive,–
C=C1[C@H](OC(C)=O)[C@H]2[C@@H](OC(=O)c3ccccc3)[C@@H](C)C[C@]2(O)[C@@H](OC(C)=O)[C@H](C)/C=C/C(C)(C)C(=O)[C@H](OC(C)=O)[C@H]1OC(C)=O,inactive,–
COc1ccc(/C=C/C(=O)O[C@@H]2[C@@H](O[C@@H]3O[C@H](CO)[C@@H](O)[C@H](O)[C@H]3O)[C@@H](O)[C@H](O[C@H]3C4C=CO[C@@H](O[C@@H]5O[C@H](CO)[C@@H](O)[C@H](O)[C@H]5O)C4[C@@]4(CO)O[C@@H]34)O[C@H]2C)cc1 (stereo partly drawn),–,1.14% [at 11.6 µM] (inactive)
COC(=O)c1ccccc1O[C@@H]1O[C@H](CO[C@@H]2OC[C@@H](O)[C@H](O)[C@H]2O)[C@@H](O)[C@H](O)[C@H]1O,inactive,–
N[C@@H](CC(=O)Nc1ccc(Oc2cc(F)c(F)cc2Br)cc1)C(=O)O,inactive,–
C[C@@]12CC3(S(=O)(=O)O)OC(O1)[C@]1(COC(=O)c4ccccc4)[C@H]3C[C@]21O[C@@H]1O[C@H](CO)[C@@H](O)[C@H](O)[C@H]1O,inactive,–
CC(=O)O[C@@H]1[C@H](OC(C)=O)C[C@@]2(C)C(CC[C@@H](C)[C@]23Cc2c(O)cc4c(c2O3)CN([C@@H](CCC(=O)O)C(=O)O)C4=O)C1(C)C (stereo partly drawn),inactive,–
CCc1cc(CC[C@]2(C3CCCC3)CC(O)=C(Cc3nc4nc(C)cc(C)n4n3)C(=O)O2)cc(CC)n1,inactive,–
CN(C)C(=O)C(O)C(Cc1ccccc1)NC(=O)c1cc2cc(Cl)ccc2[nH]1 (stereo not drawn),inactive,–
CCC(C)/C=C(C)/C=C/C1=CC2=CC(=O)C(C)(O)C(OC(C)=O)C2CO1 (stereo not drawn),inactive,–
